The target of experiment [1] is Protein kinase C gamma type (Homo sapiens) (UniProt P05129). The following applies: at 1 µM.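 Also: each value is an averaged percent inhibition of the enzyme.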
Experiment [2] concerns the target T1, Protein kinase C iota type (Homo sapiens) (UniProt P41743).
T1 sequence (whole entry): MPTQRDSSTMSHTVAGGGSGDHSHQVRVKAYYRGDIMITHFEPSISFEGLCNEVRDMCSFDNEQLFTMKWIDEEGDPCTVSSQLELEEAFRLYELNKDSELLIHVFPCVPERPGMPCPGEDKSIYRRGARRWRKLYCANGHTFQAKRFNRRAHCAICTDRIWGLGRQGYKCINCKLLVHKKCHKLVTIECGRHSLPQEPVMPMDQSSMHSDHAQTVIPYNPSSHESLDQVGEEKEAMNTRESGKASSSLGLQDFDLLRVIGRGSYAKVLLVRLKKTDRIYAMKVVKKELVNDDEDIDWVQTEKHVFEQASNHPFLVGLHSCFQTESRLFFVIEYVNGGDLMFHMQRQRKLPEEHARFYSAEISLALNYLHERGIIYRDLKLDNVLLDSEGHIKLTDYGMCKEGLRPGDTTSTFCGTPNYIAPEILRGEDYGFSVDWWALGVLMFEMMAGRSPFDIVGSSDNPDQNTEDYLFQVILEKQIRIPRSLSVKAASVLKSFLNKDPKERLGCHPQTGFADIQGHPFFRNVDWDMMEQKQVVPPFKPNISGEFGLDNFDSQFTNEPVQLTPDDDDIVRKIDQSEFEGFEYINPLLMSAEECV
The following applies: at 0.1 µM.

For experiment [3], the target named is T1, Protein kinase C iota type (Homo sapiens). The following applies: at 1 µM.
For experiment [4], the target named is Protein kinase C theta type (Homo sapiens) (UniProt Q04759). The following applies: at 0.1 µM.
Protein kinase C theta type (Homo sapiens), sequence (Q04759 whole entry, looked up): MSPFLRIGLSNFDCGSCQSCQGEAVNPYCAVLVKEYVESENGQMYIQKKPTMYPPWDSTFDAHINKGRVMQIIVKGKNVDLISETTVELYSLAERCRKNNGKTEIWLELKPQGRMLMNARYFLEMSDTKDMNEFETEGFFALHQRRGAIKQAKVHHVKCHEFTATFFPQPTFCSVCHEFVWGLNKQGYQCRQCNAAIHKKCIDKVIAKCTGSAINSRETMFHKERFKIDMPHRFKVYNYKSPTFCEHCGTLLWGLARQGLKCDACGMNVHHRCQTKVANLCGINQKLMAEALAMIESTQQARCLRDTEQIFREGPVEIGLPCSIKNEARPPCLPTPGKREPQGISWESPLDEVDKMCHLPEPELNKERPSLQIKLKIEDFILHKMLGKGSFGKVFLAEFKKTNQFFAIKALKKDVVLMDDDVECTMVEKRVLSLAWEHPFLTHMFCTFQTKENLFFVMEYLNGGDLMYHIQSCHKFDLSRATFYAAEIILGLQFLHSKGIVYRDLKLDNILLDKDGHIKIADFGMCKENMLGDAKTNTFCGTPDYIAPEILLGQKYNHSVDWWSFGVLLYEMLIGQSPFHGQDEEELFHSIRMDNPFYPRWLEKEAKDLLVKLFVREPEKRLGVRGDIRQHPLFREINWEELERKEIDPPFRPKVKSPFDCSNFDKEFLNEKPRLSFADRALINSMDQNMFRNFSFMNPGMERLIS
The target is the same in experiment [5]. The following applies: at 1 µM.
For experiment [6], the target named is Protein kinase C beta type (Homo sapiens) (UniProt P05771). The following applies: at 0.1 µM.
Protein kinase C beta type (Homo sapiens), sequence (P05771 2-671 limits assumed): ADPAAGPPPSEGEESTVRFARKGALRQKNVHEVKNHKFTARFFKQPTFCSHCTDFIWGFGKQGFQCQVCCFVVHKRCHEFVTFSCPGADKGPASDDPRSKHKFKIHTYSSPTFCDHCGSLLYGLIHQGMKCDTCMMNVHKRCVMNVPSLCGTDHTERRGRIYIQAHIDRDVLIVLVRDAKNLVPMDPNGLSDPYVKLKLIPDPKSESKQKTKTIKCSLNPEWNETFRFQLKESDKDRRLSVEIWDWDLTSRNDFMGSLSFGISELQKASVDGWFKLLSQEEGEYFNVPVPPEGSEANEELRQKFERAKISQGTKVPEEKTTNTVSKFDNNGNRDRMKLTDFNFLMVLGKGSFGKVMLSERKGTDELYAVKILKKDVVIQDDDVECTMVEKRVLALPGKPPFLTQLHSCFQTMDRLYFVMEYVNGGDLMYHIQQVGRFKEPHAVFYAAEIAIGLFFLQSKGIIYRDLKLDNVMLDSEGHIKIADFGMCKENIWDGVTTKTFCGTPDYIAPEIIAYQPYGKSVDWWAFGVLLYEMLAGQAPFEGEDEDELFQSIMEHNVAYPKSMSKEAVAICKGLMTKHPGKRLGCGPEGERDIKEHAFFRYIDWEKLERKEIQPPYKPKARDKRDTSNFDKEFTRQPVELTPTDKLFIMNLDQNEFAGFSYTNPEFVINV
For experiment [7] the target is unchanged. The following applies: at 1 µM.
Experiment [8] deals with T2, Serine/threonine-protein kinase D1 (Homo sapiens) (UniProt Q15139).
T2 sequence (whole entry): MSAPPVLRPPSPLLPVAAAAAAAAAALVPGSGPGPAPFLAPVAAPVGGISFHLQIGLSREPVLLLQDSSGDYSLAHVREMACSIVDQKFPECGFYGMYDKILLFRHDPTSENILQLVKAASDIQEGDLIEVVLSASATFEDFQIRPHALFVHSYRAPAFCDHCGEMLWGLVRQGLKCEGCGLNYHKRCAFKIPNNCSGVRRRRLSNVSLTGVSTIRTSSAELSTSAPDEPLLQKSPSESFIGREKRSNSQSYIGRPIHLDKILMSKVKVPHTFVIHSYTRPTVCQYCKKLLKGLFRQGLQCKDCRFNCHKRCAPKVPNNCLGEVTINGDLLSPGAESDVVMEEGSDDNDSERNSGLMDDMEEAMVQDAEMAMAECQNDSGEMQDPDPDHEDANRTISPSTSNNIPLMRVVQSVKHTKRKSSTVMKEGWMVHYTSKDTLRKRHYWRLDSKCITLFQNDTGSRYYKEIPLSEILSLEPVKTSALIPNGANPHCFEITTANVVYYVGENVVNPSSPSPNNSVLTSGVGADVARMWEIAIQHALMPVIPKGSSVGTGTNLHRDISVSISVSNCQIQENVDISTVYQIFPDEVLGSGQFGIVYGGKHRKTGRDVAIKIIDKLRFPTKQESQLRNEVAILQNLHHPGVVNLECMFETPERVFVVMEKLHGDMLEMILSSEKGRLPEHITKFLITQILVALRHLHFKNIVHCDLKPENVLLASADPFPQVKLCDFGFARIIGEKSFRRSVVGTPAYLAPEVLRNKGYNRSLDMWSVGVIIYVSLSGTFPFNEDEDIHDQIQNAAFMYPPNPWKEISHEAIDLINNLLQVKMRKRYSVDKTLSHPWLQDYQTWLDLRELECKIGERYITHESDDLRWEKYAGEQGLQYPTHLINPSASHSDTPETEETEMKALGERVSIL
The following applies: at 0.1 µM.

Experiment [9] concerns the target T2, Serine/threonine-protein kinase D1 (Homo sapiens). The following applies: at 1 µM.
Experiment [10] has as its target T3, Serine/threonine-protein kinase D2 (Homo sapiens) (UniProt Q9BZL6).
T3 sequence (whole entry): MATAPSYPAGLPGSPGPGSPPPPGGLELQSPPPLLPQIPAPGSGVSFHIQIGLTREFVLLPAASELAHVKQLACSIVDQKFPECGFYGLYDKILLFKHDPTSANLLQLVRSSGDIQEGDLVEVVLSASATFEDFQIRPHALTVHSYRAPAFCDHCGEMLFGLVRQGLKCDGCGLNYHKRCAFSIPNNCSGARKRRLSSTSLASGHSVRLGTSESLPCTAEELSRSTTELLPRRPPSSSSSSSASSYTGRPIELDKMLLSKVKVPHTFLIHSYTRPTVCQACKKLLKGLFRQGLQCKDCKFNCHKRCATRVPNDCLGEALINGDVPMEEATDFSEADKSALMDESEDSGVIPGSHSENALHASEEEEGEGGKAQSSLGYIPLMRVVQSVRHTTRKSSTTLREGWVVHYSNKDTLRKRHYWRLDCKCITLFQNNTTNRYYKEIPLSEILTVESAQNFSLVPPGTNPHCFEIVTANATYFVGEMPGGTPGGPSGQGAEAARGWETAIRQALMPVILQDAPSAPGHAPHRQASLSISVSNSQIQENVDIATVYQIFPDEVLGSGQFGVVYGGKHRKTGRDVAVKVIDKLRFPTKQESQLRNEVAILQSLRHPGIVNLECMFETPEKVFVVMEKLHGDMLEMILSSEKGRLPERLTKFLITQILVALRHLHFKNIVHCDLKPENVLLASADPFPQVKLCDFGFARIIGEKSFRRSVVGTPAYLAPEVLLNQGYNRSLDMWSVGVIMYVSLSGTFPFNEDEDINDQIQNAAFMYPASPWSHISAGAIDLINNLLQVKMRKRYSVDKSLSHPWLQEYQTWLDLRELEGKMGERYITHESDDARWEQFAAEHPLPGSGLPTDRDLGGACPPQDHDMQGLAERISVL
The following applies: at 0.1 µM.

The target in experiment [11] is T3, Serine/threonine-protein kinase D2 (Homo sapiens). The following applies: at 1 µM.
In experiment [12] the target is T4, Serine/threonine-protein kinase D3 (Homo sapiens) (UniProt O94806).
T4 sequence (whole entry): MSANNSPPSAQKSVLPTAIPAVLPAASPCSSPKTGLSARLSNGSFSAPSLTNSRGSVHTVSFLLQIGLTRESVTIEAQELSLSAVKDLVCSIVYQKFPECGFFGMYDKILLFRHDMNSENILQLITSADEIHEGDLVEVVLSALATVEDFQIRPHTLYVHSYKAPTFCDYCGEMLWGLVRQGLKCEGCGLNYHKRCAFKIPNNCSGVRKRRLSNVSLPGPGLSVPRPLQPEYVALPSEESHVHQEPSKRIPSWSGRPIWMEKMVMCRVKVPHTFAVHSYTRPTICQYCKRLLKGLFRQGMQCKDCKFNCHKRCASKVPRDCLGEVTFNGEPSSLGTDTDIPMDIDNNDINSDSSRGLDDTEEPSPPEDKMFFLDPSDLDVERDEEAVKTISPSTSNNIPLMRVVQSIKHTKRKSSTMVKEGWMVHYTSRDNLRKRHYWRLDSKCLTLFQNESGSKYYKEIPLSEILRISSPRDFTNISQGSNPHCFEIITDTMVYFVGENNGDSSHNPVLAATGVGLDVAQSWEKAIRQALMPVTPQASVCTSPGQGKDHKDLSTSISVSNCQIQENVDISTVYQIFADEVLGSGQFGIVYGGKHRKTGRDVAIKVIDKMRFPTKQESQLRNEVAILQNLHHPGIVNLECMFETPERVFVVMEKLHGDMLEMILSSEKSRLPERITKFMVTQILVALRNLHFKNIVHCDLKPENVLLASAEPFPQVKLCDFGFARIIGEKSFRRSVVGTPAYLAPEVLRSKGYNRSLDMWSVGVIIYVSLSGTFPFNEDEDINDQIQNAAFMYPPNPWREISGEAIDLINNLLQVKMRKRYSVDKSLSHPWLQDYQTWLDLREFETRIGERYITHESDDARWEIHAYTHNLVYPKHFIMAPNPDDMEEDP
The following applies: at 0.1 µM.

Experiment [13] addresses T4, Serine/threonine-protein kinase D3 (Homo sapiens). The following applies: at 1 µM.
The target in experiment [14] is T5, cGMP-dependent protein kinase 1 (Homo sapiens) (UniProt Q13976).
T5 sequence (whole entry): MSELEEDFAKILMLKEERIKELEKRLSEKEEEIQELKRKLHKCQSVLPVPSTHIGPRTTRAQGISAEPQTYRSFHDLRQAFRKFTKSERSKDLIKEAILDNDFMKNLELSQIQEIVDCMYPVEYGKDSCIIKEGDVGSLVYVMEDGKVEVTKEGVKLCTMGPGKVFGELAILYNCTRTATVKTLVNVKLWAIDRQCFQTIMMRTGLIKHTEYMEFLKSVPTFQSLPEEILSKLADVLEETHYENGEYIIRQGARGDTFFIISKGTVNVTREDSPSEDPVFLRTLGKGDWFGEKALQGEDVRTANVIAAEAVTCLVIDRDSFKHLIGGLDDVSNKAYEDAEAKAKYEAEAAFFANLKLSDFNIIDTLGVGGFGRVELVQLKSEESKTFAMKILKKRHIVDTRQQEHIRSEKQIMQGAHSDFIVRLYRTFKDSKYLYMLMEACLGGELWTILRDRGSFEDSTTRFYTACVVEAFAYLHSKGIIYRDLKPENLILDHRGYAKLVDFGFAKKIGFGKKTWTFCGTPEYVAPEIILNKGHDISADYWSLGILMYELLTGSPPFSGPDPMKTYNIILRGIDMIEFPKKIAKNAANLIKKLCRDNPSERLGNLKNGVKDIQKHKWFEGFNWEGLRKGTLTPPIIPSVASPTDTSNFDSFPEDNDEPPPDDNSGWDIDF
The following applies: at 0.1 µM.

In experiment [15] the target is T5, cGMP-dependent protein kinase 1 (Homo sapiens). The following applies: at 1 µM.
In experiment [16] the target is T6, cGMP-dependent protein kinase 2 (Homo sapiens) (UniProt Q13237).
T6 sequence (whole entry): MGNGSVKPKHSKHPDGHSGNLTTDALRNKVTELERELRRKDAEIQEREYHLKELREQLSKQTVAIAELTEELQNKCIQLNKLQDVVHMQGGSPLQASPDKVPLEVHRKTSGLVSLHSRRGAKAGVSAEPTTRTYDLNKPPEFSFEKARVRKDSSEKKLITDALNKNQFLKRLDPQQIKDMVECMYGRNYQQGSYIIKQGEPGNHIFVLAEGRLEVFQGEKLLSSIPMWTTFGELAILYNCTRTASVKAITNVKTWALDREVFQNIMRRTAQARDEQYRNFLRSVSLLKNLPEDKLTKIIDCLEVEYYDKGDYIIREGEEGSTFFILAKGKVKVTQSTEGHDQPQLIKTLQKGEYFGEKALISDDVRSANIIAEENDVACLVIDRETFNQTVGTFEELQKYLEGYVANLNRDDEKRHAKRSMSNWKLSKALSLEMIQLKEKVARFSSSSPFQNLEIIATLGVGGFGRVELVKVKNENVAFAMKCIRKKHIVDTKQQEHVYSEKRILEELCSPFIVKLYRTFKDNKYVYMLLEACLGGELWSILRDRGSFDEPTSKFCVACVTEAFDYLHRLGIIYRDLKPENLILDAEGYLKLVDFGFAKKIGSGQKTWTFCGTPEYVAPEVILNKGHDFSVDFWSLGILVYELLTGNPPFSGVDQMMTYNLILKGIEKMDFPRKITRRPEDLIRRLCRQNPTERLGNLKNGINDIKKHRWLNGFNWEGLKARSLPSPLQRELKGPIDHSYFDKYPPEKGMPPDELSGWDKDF
The following applies: at 0.1 µM.

The target in experiment [17] is T6, cGMP-dependent protein kinase 2 (Homo sapiens). The following applies: at 1 µM.
The target of experiment [18] is T7, cAMP-dependent protein kinase catalytic subunit PRKX (Homo sapiens) (UniProt P51817).
T7 sequence (whole entry): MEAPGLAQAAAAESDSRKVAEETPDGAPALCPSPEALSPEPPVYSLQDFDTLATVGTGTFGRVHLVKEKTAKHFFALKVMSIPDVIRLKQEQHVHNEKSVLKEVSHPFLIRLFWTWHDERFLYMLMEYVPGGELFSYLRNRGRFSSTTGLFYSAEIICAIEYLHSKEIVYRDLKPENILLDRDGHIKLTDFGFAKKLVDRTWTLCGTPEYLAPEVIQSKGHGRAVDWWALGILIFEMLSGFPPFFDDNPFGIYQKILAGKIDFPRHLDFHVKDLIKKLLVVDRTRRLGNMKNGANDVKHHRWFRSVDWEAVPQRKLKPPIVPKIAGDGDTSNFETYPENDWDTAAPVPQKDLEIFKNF
The following applies: at 0.1 µM.

Experiment [19] addresses T7, cAMP-dependent protein kinase catalytic subunit PRKX (Homo sapiens). The following applies: at 1 µM.
Experiment [20] addresses Rho-associated protein kinase 1 (Homo sapiens) (UniProt Q13464). The following applies: at 0.1 µM.

Molecules are shown by their SMILES.

Rho-associated protein kinase 1 (Homo sapiens), sequence (Q13464 2-1354 limits assumed): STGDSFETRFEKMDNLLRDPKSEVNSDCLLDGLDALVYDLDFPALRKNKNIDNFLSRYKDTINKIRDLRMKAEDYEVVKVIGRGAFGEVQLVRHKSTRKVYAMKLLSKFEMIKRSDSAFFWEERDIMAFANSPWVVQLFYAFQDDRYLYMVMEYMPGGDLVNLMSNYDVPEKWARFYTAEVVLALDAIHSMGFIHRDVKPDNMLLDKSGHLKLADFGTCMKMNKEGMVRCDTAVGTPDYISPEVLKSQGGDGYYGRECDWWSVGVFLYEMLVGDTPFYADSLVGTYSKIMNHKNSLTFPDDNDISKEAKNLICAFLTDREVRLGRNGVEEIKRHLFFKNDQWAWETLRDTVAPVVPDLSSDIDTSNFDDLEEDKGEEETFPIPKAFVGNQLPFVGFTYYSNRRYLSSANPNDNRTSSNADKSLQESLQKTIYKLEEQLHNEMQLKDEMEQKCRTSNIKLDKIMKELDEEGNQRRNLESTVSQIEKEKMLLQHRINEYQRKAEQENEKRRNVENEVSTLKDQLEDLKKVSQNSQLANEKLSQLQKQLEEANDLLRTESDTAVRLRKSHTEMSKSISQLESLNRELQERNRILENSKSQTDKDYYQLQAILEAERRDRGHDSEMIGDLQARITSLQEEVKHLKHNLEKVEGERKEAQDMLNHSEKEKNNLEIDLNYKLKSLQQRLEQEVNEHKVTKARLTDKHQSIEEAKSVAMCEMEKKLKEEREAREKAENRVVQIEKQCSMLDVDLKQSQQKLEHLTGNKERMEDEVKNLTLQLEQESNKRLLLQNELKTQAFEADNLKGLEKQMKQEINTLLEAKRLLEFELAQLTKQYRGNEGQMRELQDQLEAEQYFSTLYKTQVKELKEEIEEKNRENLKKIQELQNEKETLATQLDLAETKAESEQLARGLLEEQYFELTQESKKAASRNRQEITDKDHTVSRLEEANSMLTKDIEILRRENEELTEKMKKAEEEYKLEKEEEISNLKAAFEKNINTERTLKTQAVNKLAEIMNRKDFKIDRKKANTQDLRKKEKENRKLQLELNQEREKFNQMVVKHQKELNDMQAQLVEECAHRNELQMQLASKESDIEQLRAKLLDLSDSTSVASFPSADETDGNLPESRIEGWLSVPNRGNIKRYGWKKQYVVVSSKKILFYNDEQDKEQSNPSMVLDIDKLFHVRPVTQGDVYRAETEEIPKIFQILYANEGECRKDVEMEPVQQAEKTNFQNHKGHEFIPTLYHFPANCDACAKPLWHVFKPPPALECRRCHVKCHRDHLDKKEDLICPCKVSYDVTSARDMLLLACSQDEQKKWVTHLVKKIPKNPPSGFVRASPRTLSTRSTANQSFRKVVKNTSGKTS

For the compound `O=C(O[C@H]1CN[C@H](C#Cc2cc3ncnc(Nc4ccc(OCc5cccc(F)c5)c(Cl)c4)c3s2)C1)N1CCOCC1`, the inhibition is 5.45% in [1]; 1.77% in [2]; 0.9% in [3]; 3.84% in [4]; 5.14% in experiment [5]; 2.11% in [6]. Besides, the inhibition in experiment [7] was 1.21%; in [8], 4.61%; in [9], 6.86%; in experiment [10] it was 6.18%; in experiment [11], 6.01%; in experiment [12] it was 6.55%. The inhibition in [13] is 6.45%; in experiment [14], 3.08%; in [15], 7.14%; in [16], 3.07%; in experiment [17], 4.91%; in experiment [18] it was 3.17%. Further, the inhibition in [19] stood at 6.34%; in experiment [20] it was 0.81%.

In general, inhibition refers to the change of the read-out against control, counted positive when it falls. High values mean a response far below the control, low ones a response near the control.

(Values after ChEMBL document CHEMBL1961873, “Compounds: GSK PKIS; Assays: Nanosyn kinase panel” (2012).)
